Sampled rows, rich in hits. Any-hit rate of the full collection: about 2.2%.
A549 tox – A549 cytotoxicity, counter-screen for Nrf2 inhibitors; AID 504648; Potency, µM (doses to about 46 µM), for the others: top-dose activity change, negative = cytotoxicity, most hits filed as inhibitors; 390,000 compounds, 0.16% hits; A549 ARE-Fluc cells, CellTiter-Fluor viability, 18-24 h; also: % is scaled to controls: 0 for no effect and ±100 for the full control effect
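A549 ARE_Fluc cells in 5% FBS OPTI-MEM were exposed to compounds in concentration-response for 18-24 h at 37 deg C. Viability was read by CellTiter-Fluor fluorescence (Ex 405/Em 525) after 30 min, before the luciferase read.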
Pin1 inh – human Pin1 inhibition. Pin1 FP peptide displacement, HiFluor488, 10 min. Potency, µM (doses to about 115 µM), without a hit: at the top dose activity, negative = inhibition, most hits filed as inhibitors. 390,000 compounds, 0.009% hits. AID 504891; active = well fitted inhibition curve with a large enough effect in the polarisation, with a control signal flat, not every such curve was filed as active; inconclusive = small, poorly fitted or top-dose-only effect, or effect the other way, or a change in a side signal; inactive = no such curve, though single readings can be large or run the other way; the % refers to the polarisation; also: % is scaled to controls: 0 for no effect and ±100 for the full control effect
Target sequence (Q13526 whole entry, looked up): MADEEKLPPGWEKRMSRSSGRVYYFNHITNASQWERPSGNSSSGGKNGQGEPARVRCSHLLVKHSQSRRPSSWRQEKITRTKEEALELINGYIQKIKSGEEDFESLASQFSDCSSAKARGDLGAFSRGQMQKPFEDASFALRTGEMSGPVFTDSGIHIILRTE
Nrf2 ARE act – activates Nrf2 signaling | AID 624171 | Potency, µM (doses to about 46.1 µM), for inactives: at the top dose activation, actives largely listed as activators | 410,000 compounds, 0.31% hits | AREc32 ARE-luciferase reporter (MCF7-derived line), luminescence, 24 h; also: % of control where 0% means no effect; nearly all actives have a fitted effect of over 65% in size
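ARE activation measured as luciferase luminescence (Steady-Glo, 30 min RT) in AREc32_Fluc cells after 24 hr compound exposure at 37 deg C, 5% CO2; cells seeded overnight at 1000/well in OPTI-MEM, 5% FBS.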
Nrf2 block – blocks Nrf2 signaling; A549 ARE-Fluc reporter, luciferase luminescence, 18-24 h; Potency, µM (top dose mostly 46 µM), inactives show top-dose activity change, negative = inhibition, hits mostly inhibitors; 360,000 compounds, 2.1% hits; AID 504444; also: % is scaled to controls: 0 for no effect and ±100 for the full control effect; nearly all actives have a fitted effect of over 60% in size
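A549 ARE_Fluc cells (5000/well, 5% FBS OPTI-MEM) pre-incubated 2 h, then treated with compounds 18-24 h at 37C/5% CO2 in concentration-response. CellTiter-Fluor viability read first; BugLite luciferase luminescence after 15 min at room temperature gives Nrf2 activity.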
* hit, by the source's call. Unless noted, calls follow the shape of the dose curve; as a rule, active = well fitted curve in the direction sought with a large enough effect; inconclusive = small, poorly fitted or top-dose-only effect, or another doubt; inactive = no such curve, though single readings can be large; an effect the other way counts as inactive or inconclusive. Potency is read from the fitted curve at half-maximal effect.

For Cc1ccc(Nc2nc(N)nc(CCl)n2)c(C)c1 the results were A549 tox -19%, Pin1 inh 5%, Nrf2 ARE act 3% and Nrf2 block 1%.
`CCN(CC)C(=O)CSc1nnc(COc2ccc(OC)cc2)n1N` gave A549 tox -5%, Pin1 inh 2%, Nrf2 ARE act 0% and Nrf2 block -1%.
`CCOC(=O)c1c(NC(C)=O)sc2c1CCC(C=O)=C2Sc1ccccc1` gave A549 tox inconclusive, Pin1 inh 14%, Nrf2 ARE act inconclusive and Nrf2 block 21µM*.
For CCN(c1ccccc1)S(=O)(=O)c1ccc(C(=O)Nc2cccc(C)n2)cc1 the results were A549 tox -18%, Pin1 inh 3%, Nrf2 ARE act 0% and Nrf2 block 18µM*.
Screening CCc1cccc(NC(=O)C2CCN(S(=O)(=O)c3cccs3)CC2)c1 returned A549 tox 0%, Pin1 inh 8%, Nrf2 ARE act 0% and Nrf2 block -17%.
`Cc1cccc(C)c1OCCn1c(C2CC(=O)N(c3cccc(Cl)c3)C2)nc2ccccc21` (stereo not given) gave A549 tox inconclusive, Pin1 inh 28%, Nrf2 ARE act -1% and Nrf2 block 21µM*.
`COc1cccc(CNC(=O)CN2C(=O)COc3ccc(S(=O)(=O)Nc4ccccc4)cc32)c1` gave A549 tox 1%, Pin1 inh -6%, Nrf2 ARE act -1% and Nrf2 block -25%.
`O=S(=O)(c1ccccc1)c1nnn2c1nc(NC1CCN(Cc3ccccc3)CC1)c1ccccc12` gave A549 tox inconclusive, Pin1 inh 8%, Nrf2 ARE act 0% and Nrf2 block inconclusive.
For CCCn1c(SCC(=O)c2ccc3c(c2)OCCO3)n[nH]c1=O the results were A549 tox -3%, Pin1 inh 1%, Nrf2 ARE act -1% and Nrf2 block 3%.
`CCOc1ccc(CCNC(=O)CCc2c(C)nc3cc(-c4ccccc4OC)nn3c2C)cc1` gave A549 tox -5%, Pin1 inh inconclusive, Nrf2 ARE act -2% and Nrf2 block 15µM*.
For Cc1[nH]nc2c1C1(C(=O)N(Cc3ccc(Cl)cc3)c3ccccc31)C(C#N)=C(N)O2 (stereo not given) the results were A549 tox -6%, Pin1 inh inconclusive, Nrf2 ARE act 0% and Nrf2 block 21µM*.
For CCc1ccccc1N(C)C(=O)c1cc2c(s1)-c1c(C)cccc1OC2 the results were A549 tox 7%, Pin1 inh 14%, Nrf2 ARE act 6% and Nrf2 block -11%.
`Cn1c(=O)oc2cc(S(=O)(=O)N3CCC(C(=O)N4CCN(c5cccc(Cl)c5)CC4)CC3)ccc21` gave A549 tox -1%, Pin1 inh 17%, Nrf2 ARE act 0% and Nrf2 block inconclusive.
COc1ccccc1N1CCN(C(=O)CSc2ncnc3scc(-c4ccccc4)c23)CC1 was read as A549 tox -3%, Pin1 inh inconclusive, Nrf2 ARE act 2% and Nrf2 block 18µM*.
Clc1ccccc1-c1nnc(SCc2nc(-c3ccccc3)no2)n1-c1ccccc1 was read as A549 tox -29%, Pin1 inh 31%, Nrf2 ARE act -1% and Nrf2 block 15µM*.
Screening Cc1ccc(-c2onc(C)c2C)cc1S(=O)(=O)Nc1cccc(Cl)c1C returned A549 tox inconclusive, Pin1 inh 14%, Nrf2 ARE act 0% and Nrf2 block inconclusive.
COC1=CC(=O)c2nc(Cl)ccc2C1=O was read as Nrf2 ARE act -4%.
`O=c1c2ccccc2sc2ccc(C#CC3(O)CCCCC3)cc12` gave A549 tox 0%, Pin1 inh 37%, Nrf2 ARE act -1% and Nrf2 block 21µM*.
Screening CC(C)S(=O)(=O)c1csc(NC(=O)Nc2cc(Cl)ccc2Cl)c1Cl returned A549 tox -19%, Pin1 inh 14%, Nrf2 ARE act -1% and Nrf2 block 18µM*.
Screening Cc1cccc(C(=O)Nc2ccc(S(=O)(=O)N3CCC(c4nc5ccccc5s4)CC3)cc2)c1 returned A549 tox -3%, Pin1 inh 1%, Nrf2 ARE act -1% and Nrf2 block 1%.
CCNc1nc(NC(C)C)nc(N(C#N)Cc2ccccc2)n1 was read as A549 tox -2%, Pin1 inh -3% and Nrf2 ARE act 3%.
`Cc1ccc(/C=C2\SC(=S)N(CCC(=O)NCCCN3CCOCC3)C2=O)cc1` gave A549 tox 15µM*, Pin1 inh 7%, Nrf2 ARE act inconclusive and Nrf2 block inconclusive.
For O=C1C(Cl)=C(NCCCO)C(=O)c2ccccc21 the results were A549 tox -20%, Pin1 inh 2% and Nrf2 ARE act 0%.
`COc1cc(Nc2ncc3c(n2)CCN(Cc2ccc(OC(C)C)c(OC)c2)C3)cc(OC)c1` gave A549 tox -3%, Pin1 inh inconclusive and Nrf2 ARE act 3%.
For COC(=O)c1cc(CSc2nc3ccc(C)cc3[nH]2)oc1C the results were A549 tox -3%, Pin1 inh inconclusive, Nrf2 ARE act 2% and Nrf2 block 21µM*.
CCCn1c(=O)c(C(=O)NNS(=O)(=O)c2ccc(C)cc2)c(O)c2ccccc21 was read as A549 tox -8%, Pin1 inh -9%, Nrf2 ARE act 0% and Nrf2 block inconclusive.
Screening Cc1ccc(NC(=O)C(Cc2c[nH]c3ccccc23)NC(=O)OCC(C)C)cc1 (stereo not given) returned A549 tox -11%, Pin1 inh 5%, Nrf2 ARE act 10% and Nrf2 block 3%.
Cc1nn(Cc2cccc(F)c2)c(C)c1NC(=O)c1ccc(COc2ccccc2Cl)cc1 was read as A549 tox inconclusive, Pin1 inh 6%, Nrf2 ARE act 0% and Nrf2 block 10µM*.
Cc1ccc(NNC(=O)C(O)(c2cccc(C(F)(F)F)c2)c2cccc(C(F)(F)F)c2)cc1 was read as A549 tox inconclusive, Pin1 inh 0%, Nrf2 ARE act 3% and Nrf2 block 23µM*.
For CCOC(=O)c1ccc(NC(=O)CSc2nc3cccnc3n2C)cc1 the results were A549 tox -8%, Pin1 inh -1%, Nrf2 ARE act 0% and Nrf2 block 21µM*.
`Nc1c(S(=O)(=O)c2cccs2)c2nc3ccccc3nc2n1/N=C/c1cccc(O)c1` gave A549 tox inconclusive, Pin1 inh 17%, Nrf2 ARE act -1% and Nrf2 block 26µM*.
Screening CC(C)(C)OC(=O)Cc1nnc(C(C(=O)OCc2ccccc2)c2ccccc2)s1 (stereo not given) returned A549 tox 2%, Pin1 inh -2% and Nrf2 block 8%.
Cc1[nH]n(-c2ccccc2)c(=O)c1C(=O)c1cccc(F)c1 was read as A549 tox 13%, Pin1 inh -1%, Nrf2 ARE act 0% and Nrf2 block 23µM*.

Screening results as filed in PubChem.
